Results from the supplement of paper PMC11732987, “Enantioselective OTUD7B fragment discovery through chemoproteomics screening and high-throughput optimisation” (Communications Chemistry, 2025).

Assays:
Experiment in all cases: log2 ratio of Biotin-Ahx-Ub-VS probe labelling (fragment/DMSO); higher = less target engagement (more negative = stronger competition), active = hit call of the paper (q ≤ 0.05, log2 ratio ≤ -1)
Details in all cases: compound concentration: 200 uM; treatment time: 3 h
USP42 = target: T1, USP42 (UniProt Q9H9J4)
T1 sequence (whole entry): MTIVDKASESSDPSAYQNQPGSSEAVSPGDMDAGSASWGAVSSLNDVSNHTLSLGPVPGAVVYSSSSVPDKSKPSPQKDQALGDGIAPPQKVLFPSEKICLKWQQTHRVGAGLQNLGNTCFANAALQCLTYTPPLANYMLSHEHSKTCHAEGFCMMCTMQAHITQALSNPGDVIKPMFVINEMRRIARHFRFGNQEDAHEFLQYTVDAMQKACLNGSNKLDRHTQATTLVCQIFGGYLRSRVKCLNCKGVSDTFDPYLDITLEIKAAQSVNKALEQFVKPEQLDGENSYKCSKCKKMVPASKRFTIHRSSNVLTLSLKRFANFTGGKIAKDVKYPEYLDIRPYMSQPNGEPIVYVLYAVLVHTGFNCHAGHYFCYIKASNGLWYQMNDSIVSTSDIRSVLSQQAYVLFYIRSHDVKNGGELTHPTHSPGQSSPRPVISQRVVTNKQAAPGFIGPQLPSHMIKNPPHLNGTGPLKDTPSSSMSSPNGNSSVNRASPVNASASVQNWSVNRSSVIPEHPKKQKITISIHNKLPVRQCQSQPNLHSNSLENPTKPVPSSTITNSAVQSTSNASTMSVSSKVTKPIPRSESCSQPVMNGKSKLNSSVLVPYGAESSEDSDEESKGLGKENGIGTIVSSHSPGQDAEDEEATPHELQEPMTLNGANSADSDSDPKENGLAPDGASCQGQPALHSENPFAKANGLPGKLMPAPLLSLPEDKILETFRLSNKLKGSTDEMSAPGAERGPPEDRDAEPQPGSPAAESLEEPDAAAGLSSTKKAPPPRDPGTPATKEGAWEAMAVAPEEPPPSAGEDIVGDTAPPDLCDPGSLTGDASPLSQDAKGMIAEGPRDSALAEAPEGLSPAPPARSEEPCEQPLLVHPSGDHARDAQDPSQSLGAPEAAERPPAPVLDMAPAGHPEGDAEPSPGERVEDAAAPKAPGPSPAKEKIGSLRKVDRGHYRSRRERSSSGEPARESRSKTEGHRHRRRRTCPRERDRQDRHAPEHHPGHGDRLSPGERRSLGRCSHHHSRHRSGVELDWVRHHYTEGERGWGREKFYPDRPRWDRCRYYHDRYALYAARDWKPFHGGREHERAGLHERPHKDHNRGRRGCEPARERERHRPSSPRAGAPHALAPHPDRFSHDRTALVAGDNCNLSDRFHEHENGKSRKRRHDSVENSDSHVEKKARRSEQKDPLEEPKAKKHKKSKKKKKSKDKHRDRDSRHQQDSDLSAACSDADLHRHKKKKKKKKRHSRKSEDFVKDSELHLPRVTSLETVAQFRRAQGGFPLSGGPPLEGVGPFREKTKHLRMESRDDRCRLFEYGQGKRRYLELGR
Outline: (§1)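 Labelled DUBs were enriched with NeutrAvidin, digested with LysC and trypsin, and run by diaPASEF LC-MS/MS. The labelling used Biotin-Ahx-Ub-VS at 0.5 µM final for 1 h on HEK293T lysate (495 µg per sample) previously treated in triplicate with fragment at 200 µM or vehicle for 3 h. Values are average log2 fragment/vehicle ratios by unpaired t-test on global-median-normalised Spectronaut quantities of proteins with ≥2 unique peptides.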

USP46 = USP46 (UniProt P62068)
Outline: as §1

USP47 = target: T2, USP47 (UniProt Q96K76)
T2 sequence (whole entry): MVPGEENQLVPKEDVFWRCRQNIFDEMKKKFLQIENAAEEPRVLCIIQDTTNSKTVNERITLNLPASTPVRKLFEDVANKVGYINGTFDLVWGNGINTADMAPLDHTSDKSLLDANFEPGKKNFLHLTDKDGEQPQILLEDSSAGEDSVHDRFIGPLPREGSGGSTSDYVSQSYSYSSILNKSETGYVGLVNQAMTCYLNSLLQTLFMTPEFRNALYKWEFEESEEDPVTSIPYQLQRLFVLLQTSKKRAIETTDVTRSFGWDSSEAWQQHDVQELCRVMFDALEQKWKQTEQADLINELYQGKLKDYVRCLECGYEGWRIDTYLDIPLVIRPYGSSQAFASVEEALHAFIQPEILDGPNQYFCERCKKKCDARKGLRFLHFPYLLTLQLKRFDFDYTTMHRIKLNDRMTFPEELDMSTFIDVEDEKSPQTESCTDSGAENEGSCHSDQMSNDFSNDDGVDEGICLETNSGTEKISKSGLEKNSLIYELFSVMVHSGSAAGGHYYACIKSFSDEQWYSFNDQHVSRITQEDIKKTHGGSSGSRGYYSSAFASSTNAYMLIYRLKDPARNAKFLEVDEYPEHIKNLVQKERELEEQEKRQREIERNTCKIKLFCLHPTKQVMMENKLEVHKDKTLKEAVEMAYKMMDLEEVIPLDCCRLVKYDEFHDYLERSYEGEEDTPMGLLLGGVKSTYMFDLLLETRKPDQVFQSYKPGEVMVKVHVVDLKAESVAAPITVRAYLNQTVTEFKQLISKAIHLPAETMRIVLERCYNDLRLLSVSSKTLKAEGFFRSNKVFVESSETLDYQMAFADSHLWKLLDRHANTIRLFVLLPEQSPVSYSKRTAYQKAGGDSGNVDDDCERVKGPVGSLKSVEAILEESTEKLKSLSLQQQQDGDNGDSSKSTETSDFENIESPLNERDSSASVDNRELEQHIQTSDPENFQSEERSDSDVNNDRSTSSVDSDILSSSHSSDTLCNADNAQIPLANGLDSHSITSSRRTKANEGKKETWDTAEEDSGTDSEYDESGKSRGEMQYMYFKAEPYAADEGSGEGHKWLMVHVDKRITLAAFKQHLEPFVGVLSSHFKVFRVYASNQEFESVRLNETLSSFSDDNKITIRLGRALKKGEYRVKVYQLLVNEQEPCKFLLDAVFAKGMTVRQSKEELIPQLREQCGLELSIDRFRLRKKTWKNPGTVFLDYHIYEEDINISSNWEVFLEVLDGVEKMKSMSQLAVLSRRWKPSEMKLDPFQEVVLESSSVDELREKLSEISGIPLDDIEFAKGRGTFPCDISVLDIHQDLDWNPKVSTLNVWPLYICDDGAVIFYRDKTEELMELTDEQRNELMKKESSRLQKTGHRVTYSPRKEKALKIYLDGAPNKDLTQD
Outline: as §1

USP48 = target: T3, USP48 (UniProt Q86UV5)
T3 sequence (whole entry): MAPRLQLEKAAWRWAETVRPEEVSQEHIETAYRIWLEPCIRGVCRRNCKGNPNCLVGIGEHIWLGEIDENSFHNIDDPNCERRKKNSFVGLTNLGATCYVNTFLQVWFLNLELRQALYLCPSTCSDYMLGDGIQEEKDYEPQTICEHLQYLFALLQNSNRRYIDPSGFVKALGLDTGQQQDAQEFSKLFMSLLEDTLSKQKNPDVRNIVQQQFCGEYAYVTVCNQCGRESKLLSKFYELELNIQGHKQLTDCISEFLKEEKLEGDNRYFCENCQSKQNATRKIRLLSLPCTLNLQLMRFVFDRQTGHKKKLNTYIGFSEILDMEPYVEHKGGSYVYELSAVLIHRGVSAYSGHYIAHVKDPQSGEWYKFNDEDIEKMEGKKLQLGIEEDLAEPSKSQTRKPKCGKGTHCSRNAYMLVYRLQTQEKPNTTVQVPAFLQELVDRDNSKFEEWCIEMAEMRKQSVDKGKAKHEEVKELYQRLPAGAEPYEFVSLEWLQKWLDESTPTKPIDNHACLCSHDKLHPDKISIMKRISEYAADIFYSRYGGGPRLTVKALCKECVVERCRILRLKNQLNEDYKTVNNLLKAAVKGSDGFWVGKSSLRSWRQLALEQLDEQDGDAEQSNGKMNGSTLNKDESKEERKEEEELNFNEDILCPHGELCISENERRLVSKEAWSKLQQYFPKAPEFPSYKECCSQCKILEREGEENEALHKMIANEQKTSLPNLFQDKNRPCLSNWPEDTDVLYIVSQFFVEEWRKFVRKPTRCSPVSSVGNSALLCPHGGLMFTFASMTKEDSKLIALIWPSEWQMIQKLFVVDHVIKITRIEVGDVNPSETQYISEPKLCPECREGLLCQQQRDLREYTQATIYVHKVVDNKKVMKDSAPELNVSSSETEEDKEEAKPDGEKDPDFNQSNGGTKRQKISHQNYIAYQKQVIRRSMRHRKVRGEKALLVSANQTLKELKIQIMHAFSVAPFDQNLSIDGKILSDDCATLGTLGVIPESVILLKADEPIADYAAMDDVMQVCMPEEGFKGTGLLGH
Outline: as §1

USP5 = target: T4, USP5 (UniProt P45974)
T4 sequence (whole entry): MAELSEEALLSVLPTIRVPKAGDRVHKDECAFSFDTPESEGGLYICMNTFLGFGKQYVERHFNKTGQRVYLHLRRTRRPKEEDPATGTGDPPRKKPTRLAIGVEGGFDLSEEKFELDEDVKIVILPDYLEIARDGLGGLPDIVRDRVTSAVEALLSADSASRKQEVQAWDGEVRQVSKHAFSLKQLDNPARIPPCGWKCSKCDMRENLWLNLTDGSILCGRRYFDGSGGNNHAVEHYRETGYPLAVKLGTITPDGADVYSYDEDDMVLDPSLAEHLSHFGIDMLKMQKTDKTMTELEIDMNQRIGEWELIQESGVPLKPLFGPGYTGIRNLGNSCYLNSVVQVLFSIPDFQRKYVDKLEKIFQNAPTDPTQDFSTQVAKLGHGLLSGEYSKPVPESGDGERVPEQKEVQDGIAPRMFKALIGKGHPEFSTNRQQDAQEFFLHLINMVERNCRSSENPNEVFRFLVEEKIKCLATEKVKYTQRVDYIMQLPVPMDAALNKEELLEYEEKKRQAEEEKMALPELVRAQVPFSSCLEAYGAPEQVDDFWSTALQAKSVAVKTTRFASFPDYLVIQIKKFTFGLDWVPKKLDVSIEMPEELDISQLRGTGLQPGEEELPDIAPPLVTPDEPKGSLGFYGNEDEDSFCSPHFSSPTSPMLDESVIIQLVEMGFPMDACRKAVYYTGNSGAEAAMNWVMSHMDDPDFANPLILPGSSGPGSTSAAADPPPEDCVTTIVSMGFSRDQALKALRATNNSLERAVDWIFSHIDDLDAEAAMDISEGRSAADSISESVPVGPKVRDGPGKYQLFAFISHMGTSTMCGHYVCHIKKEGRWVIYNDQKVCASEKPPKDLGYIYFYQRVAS
Outline: as §1

USP54 = USP54 (UniProt Q70EL1)
Outline: as §1

USP7 = USP7 (UniProt Q93009)
Outline: as §1

USP8 = target: T5, USP8 (UniProt P40818)
T5 sequence (whole entry): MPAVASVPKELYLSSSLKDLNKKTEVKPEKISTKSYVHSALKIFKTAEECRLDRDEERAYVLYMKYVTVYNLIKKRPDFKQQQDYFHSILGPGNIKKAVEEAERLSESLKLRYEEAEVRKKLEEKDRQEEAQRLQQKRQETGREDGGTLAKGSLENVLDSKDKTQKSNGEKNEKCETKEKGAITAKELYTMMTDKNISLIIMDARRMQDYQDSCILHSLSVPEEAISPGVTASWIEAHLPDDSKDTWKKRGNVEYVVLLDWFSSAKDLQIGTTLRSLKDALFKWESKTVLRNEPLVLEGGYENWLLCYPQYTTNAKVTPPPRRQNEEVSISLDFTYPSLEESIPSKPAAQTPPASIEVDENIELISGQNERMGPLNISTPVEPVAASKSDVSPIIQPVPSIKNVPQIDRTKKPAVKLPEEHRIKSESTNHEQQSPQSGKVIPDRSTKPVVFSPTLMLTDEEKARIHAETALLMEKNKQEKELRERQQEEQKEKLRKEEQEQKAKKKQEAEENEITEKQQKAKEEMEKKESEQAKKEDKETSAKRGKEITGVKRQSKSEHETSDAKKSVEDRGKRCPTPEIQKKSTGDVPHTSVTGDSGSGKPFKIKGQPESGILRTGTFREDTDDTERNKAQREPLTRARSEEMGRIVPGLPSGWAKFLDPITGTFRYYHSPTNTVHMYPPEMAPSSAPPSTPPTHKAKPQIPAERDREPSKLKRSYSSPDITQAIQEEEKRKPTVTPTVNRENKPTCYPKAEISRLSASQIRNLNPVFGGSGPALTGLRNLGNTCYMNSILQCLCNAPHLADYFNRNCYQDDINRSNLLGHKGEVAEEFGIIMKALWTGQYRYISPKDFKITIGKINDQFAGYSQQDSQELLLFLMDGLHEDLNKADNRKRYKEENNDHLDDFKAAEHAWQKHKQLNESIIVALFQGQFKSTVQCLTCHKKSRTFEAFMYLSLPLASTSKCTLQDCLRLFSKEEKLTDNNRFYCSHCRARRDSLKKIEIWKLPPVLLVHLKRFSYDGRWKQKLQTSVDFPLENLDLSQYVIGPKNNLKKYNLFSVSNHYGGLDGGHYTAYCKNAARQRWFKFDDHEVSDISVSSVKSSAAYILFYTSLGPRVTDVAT
Outline: as §1

USP9X = USP9X (UniProt Q93008)
Outline: as §1

UniProt O00487 = target: UniProt O00487
Outline: as §1

Measured: log2 ratio of Biotin-Ahx-Ub-VS probe labelling

Sequence of UniProt O00487 (O00487 whole entry): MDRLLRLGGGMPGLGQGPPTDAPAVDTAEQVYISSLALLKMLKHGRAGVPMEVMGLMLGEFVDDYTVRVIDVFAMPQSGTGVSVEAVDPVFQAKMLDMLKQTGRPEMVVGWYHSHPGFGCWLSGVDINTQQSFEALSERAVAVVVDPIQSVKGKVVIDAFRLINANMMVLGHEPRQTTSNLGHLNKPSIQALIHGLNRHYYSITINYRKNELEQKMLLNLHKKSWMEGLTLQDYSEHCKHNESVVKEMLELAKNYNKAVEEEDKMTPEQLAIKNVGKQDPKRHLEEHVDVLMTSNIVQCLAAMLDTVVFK
Sequence of USP46 (P62068 whole entry): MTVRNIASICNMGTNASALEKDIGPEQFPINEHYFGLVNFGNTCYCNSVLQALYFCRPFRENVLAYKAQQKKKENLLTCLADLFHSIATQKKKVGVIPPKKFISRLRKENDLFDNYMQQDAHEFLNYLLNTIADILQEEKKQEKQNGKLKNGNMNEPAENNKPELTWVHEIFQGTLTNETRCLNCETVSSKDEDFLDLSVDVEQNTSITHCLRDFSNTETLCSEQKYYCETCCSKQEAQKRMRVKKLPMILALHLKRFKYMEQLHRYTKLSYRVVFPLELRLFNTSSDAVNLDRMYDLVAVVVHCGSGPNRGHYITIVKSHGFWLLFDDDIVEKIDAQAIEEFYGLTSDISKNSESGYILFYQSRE
Sequence of USP54 (Q70EL1 whole entry): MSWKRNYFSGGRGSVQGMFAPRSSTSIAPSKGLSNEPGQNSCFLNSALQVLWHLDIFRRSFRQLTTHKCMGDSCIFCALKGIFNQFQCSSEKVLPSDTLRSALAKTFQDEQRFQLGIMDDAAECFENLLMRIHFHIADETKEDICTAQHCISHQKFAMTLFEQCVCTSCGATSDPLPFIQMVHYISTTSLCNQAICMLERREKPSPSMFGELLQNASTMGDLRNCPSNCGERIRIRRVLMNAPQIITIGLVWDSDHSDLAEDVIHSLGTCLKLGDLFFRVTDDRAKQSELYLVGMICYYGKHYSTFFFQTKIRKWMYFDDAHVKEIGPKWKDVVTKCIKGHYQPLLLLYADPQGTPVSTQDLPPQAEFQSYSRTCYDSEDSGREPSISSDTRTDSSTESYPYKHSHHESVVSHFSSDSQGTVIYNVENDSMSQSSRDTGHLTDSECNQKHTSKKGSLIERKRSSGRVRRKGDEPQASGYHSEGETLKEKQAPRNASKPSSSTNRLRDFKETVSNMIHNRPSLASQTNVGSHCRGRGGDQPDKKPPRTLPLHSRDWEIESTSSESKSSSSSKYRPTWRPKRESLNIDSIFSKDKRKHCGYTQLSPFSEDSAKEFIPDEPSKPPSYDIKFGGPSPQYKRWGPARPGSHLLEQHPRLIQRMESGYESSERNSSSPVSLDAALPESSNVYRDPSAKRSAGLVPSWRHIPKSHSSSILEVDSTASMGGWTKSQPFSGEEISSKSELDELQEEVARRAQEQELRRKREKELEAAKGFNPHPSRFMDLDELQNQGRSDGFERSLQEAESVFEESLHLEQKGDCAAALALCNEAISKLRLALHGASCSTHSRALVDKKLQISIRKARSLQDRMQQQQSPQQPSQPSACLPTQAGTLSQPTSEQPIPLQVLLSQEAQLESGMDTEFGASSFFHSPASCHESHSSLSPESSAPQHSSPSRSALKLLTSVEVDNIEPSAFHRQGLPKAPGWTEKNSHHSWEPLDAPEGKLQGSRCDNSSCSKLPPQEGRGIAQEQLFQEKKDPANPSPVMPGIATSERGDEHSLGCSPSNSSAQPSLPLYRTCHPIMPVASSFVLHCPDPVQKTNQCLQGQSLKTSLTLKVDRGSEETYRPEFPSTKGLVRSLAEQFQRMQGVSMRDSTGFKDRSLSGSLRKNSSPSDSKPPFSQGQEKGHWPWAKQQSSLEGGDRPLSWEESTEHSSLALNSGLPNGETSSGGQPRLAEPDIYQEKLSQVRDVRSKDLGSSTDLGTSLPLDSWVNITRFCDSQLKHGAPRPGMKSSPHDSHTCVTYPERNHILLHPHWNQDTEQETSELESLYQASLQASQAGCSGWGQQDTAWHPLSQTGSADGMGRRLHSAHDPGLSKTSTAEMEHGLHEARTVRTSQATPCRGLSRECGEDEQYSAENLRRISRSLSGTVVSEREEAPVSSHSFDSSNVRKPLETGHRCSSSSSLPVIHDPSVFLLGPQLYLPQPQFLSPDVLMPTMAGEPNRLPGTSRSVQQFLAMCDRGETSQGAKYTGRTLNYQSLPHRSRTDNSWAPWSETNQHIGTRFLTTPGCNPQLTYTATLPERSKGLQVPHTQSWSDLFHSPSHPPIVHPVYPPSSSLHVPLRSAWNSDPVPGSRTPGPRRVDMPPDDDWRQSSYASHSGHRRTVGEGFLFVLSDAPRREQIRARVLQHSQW
Sequence of USP7 (Q93009 whole entry, looked up): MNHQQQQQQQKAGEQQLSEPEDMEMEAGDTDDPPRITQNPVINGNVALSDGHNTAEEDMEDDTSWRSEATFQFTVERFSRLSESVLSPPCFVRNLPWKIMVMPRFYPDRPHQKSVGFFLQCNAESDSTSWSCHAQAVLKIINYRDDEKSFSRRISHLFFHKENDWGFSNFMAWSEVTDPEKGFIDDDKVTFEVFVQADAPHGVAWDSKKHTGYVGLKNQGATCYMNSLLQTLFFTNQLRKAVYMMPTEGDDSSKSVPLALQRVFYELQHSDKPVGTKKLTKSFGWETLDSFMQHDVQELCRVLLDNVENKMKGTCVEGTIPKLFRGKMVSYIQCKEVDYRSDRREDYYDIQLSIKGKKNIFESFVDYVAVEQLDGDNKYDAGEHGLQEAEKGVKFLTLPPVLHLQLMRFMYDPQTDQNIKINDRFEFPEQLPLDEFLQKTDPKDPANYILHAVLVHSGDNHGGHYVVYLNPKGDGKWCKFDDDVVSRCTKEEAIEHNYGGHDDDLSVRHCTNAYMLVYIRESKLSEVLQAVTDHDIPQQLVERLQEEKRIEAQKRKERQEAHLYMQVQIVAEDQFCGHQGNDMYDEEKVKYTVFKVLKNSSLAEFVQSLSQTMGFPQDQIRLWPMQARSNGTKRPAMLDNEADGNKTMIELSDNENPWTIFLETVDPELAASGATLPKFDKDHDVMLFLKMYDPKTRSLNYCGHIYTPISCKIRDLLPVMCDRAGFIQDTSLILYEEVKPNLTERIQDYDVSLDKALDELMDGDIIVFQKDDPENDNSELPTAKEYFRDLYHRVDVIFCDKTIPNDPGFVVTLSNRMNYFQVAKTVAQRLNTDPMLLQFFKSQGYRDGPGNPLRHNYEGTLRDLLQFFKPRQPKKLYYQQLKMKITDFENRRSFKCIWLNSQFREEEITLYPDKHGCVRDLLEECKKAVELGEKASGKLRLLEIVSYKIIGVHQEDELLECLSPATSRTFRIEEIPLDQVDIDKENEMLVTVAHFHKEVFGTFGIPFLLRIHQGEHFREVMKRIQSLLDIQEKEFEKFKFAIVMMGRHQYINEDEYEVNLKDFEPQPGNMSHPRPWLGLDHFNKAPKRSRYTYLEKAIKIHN

Cl.O=C(CCl)N1CCC(Cc2nccs2)C1 (stereo not given)
inactive: USP42 0.34 | USP46 0.105 | USP47 -0.538 | USP48 -0.286 | USP5 0.225 | USP54 0.476 | USP7 -0.334 | USP8 -0.208 | USP9X -0.186 | UniProt O00487 -0.1

CN1c2ccccc2C(NC(=O)CCl)CS1(=O)=O (stereo not given)
inactive: USP42 -0.0975 | USP46 0.0351 | USP47 -0.132 | USP48 -0.464 | USP5 0.146 | USP54 0.66 | USP7 -0.369 | USP8 -0.341 | USP9X -0.252 | UniProt O00487 -0.206

O=C(CCl)N1CCOCC1C1CC1 (stereo not given)
inactive: USP42 -0.112 | USP46 0.00778 | USP47 -0.0311 | USP48 0.0155 | USP5 0.147 | USP54 0.967 | USP7 -0.145 | USP8 -0.168 | USP9X -0.18 | UniProt O00487 -0.226
